Laboratory results reported in PubChem BioAssay AID2653 (National Center for Advancing Translational Sciences (NCATS), 2010).
Records with an inconclusive call do not appear. A number with no mark means an inactive call. Calls follow the shape of the dose curve; as a rule, active = well fitted curve in the direction sought with a large enough effect; inconclusive = small, poorly fitted or top-dose-only effect, or another doubt; inactive = no such curve, though single readings can be large or run the other way.

Test: Secondary Assay for Activators of Human Pyruvate Kinase M2 isoform - Cell Titer Glo Cytotoxicity for Probe SAR; also: % of control where 0% means no effect
Conditions: HeLa viability, CellTiter-Glo ATP luminescence, 24 h; series mostly up to 58.2 µM; activity change, negative = cytotoxicity: at the top concentration
Procedure: NIH Chemical Genomics Center [NCGC]
Matthew G. Vander Heiden, M.D., Ph.D. [Harvard Medical School, 77 Avenue Louis Pasteur, Boston, MA 02115]
We have identified a series of activators of the M2 isoform of human pyruvate kinase. The assay described here examines the cytotoxicity of these compounds by measuring the total ATP content of Hela cells after 24 hrs of exposure to compound.
500 Hela cells/ 4ul in media (DMEM with high glucose, 10% FBS, 1x Pen Strep, 1x NEAA) were dispensed into a white solid 1536-microwell plate with a Thermo Multidrop. The plates were incubated at 37 degrees Celsius for 24 hours. The cells were then treated with compounds using the Kalypsys pin tool, delivering 23 nl of test compounds and the control doxorubicin. The plates were then incubated for an additional 24 hours at 37 degrees C after which 4 ul of Promega Cell-Titer Glo was dispensed using the Thermo Multidrop. The plates were incubated at room temperature for 10 min before reading luminescence on the Perkin Elmer ViewLux with images collected with 2x binning and a 5 sec exposure time.

Question: Which “activity change, negative = cytotoxicity” value does the source give for `Cc1ccc(NS(=O)(=O)c2cc3c(cc2N(C)C)NC(=O)CC3)cc1C` here?
Answer: 1.2%

Question: With `Cc1ccc(-c2nc3ccc(Cl)cn3c2Nc2ccccc2)o1` as the compound, how does the “activity change, negative = cytotoxicity” value read?
Answer: -21%

Question: Which “activity change, negative = cytotoxicity” value does the source give for `Cc1ccc(NS(=O)(=O)c2cc3c(cc2N(C)C)CCC(=O)N3)cc1C` here?
Answer: -16%

Question: With `O=C1c2ccccc2C(=O)N1Cc1ccccc1` as the compound, how does the “activity change, negative = cytotoxicity” value read?
Answer: -17.4%

Question: With `Cc1ccc(-c2nc3ccccn3c2Nc2ccccc2C)o1` as the compound, how does the “activity change, negative = cytotoxicity” value read?
Answer: -15.4%

Question: With `O=C1CCc2cc([S+](=O)([O-])Nc3ccc(N[S+](=O)([O-])c4ccc5c(c4)CCC(=O)N5)cc3)ccc2N1` as the compound, how does the “activity change, negative = cytotoxicity” value read?
Answer: -12.1%

Question: Which “activity change, negative = cytotoxicity” value does the source give for `Cc1ccc(NS(=O)(=O)c2cc3c(cc2F)NC(=O)CC3)cc1Cl` here?
Answer: -30.8%

Question: Which “activity change, negative = cytotoxicity” value does the source give for `Cc1ccc(NS(=O)(=O)c2ccc3c(c2)CCC(=O)N3)cc1Cl` here?
Answer: -17.7%

Question: Which “activity change, negative = cytotoxicity” value does the source give for `COc1cccc(NS(=O)(=O)c2ccc3c(c2)CCC(=O)N3)c1` here?
Answer: -26.9%

Question: With `O=C1CCc2cc(S(=O)(=O)Nc3cccc(Cl)c3)ccc2N1` as the compound, how does the “activity change, negative = cytotoxicity” value read?
Answer: -11.9%

Question: With `Cc1ccc(NS(=O)(=O)c2cc3c(cc2Cl)NC(=O)CO3)cc1C` as the compound, how does the “activity change, negative = cytotoxicity” value read?
Answer: -9.17%

Question: With `O=C1CCc2cc(S(=O)(=O)Nc3ccccn3)ccc2N1` as the compound, how does the “activity change, negative = cytotoxicity” value read?
Answer: -2.99%

Question: With `O=C1c2ccccc2C(=O)N1c1cncc2ccccc12` as the compound, how does the “activity change, negative = cytotoxicity” value read?
Answer: -5.97%

Question: Which “activity change, negative = cytotoxicity” value does the source give for `CCCCN1C(=O)c2ccccc2C1=O` here?
Answer: 10.9%

Question: Which “activity change, negative = cytotoxicity” value does the source give for `Cc1ccccc1Nc1c(-c2ccccc2)nc2cccc(C)n12` here?
Answer: -16.5%

Question: With `Cc1ccccc1OC1=NS(=O)(=O)c2ccccc21` as the compound, how does the “activity change, negative = cytotoxicity” value read?
Answer: 2.36%

Question: With `O=C1CCc2cc(S(=O)(=O)Nc3ccc4ccccc4c3)ccc2N1` as the compound, how does the “activity change, negative = cytotoxicity” value read?
Answer: -30.1%

Question: Which “activity change, negative = cytotoxicity” value does the source give for `Cc1ccc(NS(=O)(=O)c2cc3c(cc2/C=C/c2ccccc2)NC(=O)CO3)cc1C` here?
Answer: -22.7%

Question: For `O=C1c2ccccc2C(=O)N1c1cccc(=O)[nH]1`, which “activity change, negative = cytotoxicity” value is on record?
Answer: 1.18%

Question: For `Cc1ccc(NS(=O)(=O)c2cc3c(cc2C)OCC(=O)N3)cc1C`, which “activity change, negative = cytotoxicity” value is on record?
Answer: -12%

Question: For `Nc1cc(S(=O)(=O)N2CCN(S(=O)(=O)c3ccc4c(c3)OCCO4)CC2)ccn1`, which “activity change, negative = cytotoxicity” value is on record?
Answer: -8.75%

Question: For `Cc1ccc(Nc2c(-c3ccc(C)s3)nc3ccccn23)cc1`, which “activity change, negative = cytotoxicity” value is on record?
Answer: -13.6%

Question: With `COc1ccc(-c2nc3ccccn3c2Nc2ccccc2C)cc1` as the compound, how does the “activity change, negative = cytotoxicity” value read?
Answer: -7.85%

Question: For `O=C1CCc2cc([S+](=O)([O-])NC3CCOCC3)ccc2N1`, which “activity change, negative = cytotoxicity” value is on record?
Answer: -1.14%

Question: For `O=C1CCc2cc(S(=O)(=O)Nc3ccc(F)c(Cl)c3)ccc2N1`, which “activity change, negative = cytotoxicity” value is on record?
Answer: -9.53%

Question: For `O=C1c2ccccc2C(=O)N1c1cccc2cnccc12`, which “activity change, negative = cytotoxicity” value is on record?
Answer: -2.96%

Question: With `Cc1ccc(NS(=O)(=O)c2ccc3[nH]c(=O)[nH]c3c2)cc1C` as the compound, how does the “activity change, negative = cytotoxicity” value read?
Answer: -4.73%

Question: Which “activity change, negative = cytotoxicity” value does the source give for `COc1ccccc1N1C(=O)c2ccccc2C1=O` here?
Answer: -7.05%

Question: Which “activity change, negative = cytotoxicity” value does the source give for `Cc1ccc(NS(=O)(=O)c2ccc3c(c2)N(C)CCO3)cc1C` here?
Answer: -7.1%

Question: Which “activity change, negative = cytotoxicity” value does the source give for `Cc1ccc(NS(=O)(=O)c2cc3c(cc2-c2ccsc2)NC(=O)CO3)cc1C` here?
Answer: -16.1%

Question: For `Cc1ccc(Nc2c(-c3ccc(C)o3)nc3cccc(C)n23)cc1`, which “activity change, negative = cytotoxicity” value is on record?
Answer: -28.8%

Question: For `Cc1ccc(NS(=O)(=O)c2ccc3c(c2)CCCC(=O)N3)cc1C`, which “activity change, negative = cytotoxicity” value is on record?
Answer: -1.83%

Question: With `CCNc1cccc(S(=O)(=O)N2CCCN(S(=O)(=O)c3ccc4c(c3)OCCO4)CC2)c1` as the compound, how does the “activity change, negative = cytotoxicity” value read?
Answer: -20.9%

Question: With `O=C1CCc2cc(S(=O)(=O)Nc3ccncc3)ccc2N1` as the compound, how does the “activity change, negative = cytotoxicity” value read?
Answer: -16.1%

Question: For `Cc1ccc(-c2nc3cnccn3c2Nc2ccc(C(C)C)cc2)o1`, which “activity change, negative = cytotoxicity” value is on record?
Answer: -17.3%

Question: For `Cc1ccc(NS(=O)(=O)c2ccc3c(c2)CCC(=O)N3)cc1C`, which “activity change, negative = cytotoxicity” value is on record?
Answer: -10.7%

Question: For `O=C1CCc2cc(S(=O)(=O)Nc3ccc(-c4ccccc4)cc3)ccc2N1`, which “activity change, negative = cytotoxicity” value is on record?
Answer: -9.66%

Question: Which “activity change, negative = cytotoxicity” value does the source give for `COc1ccc(S(=O)(=O)Nc2ccc(C)c(C)c2)cc1` here?
Answer: -6.68%

Question: For `Cc1ccc(NS(=O)(=O)c2cccc(F)c2)cc1C`, which “activity change, negative = cytotoxicity” value is on record?
Answer: -3.4%

Question: With `Cc1ccc(NS(=O)(=O)c2cc3c(cc2N2CCC2)NC(=O)CC3)cc1C` as the compound, how does the “activity change, negative = cytotoxicity” value read?
Answer: -23.9%
